Compounds with a hit are over-represented: about 2.7% of the library has one in this group of screens.
GLP1R ag: activates the human GLP-1 receptor | P43220 | HEK293 GLP-1R CRE-luciferase, luminescence, 4-6 h; cells express a hypersensitive GLP-1R form | Potency, µM (top dose mostly 45.6 µM), without a hit: top-dose activation, actives largely listed as activators | 380,000 compounds, 0.007% hits | AID 624172; note: % of control where 0% means no effect
Target sequence (P43220 whole entry, looked up): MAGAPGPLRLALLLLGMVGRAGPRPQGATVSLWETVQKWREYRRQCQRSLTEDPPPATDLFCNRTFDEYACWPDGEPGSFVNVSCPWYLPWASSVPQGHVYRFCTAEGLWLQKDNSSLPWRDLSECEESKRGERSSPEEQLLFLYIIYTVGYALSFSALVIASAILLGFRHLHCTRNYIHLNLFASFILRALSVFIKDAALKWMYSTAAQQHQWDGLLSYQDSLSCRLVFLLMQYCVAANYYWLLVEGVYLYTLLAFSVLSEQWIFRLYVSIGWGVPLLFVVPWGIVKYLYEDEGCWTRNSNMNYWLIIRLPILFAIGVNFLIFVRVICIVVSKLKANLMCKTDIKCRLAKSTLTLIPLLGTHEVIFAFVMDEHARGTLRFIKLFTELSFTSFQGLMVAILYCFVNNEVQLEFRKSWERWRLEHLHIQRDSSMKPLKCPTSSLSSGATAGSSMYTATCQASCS
BRCA1 expr act: activators of BRCA1 expression | 380,000 compounds, 1.1% hits | AID 624202 | Potency, µM (highest dose often 46.1 µM), inactives show top-dose activation, most hits filed as activators | MCF7-BRCA1-FFLuc reporter, luminescence, 48 h; response scale: scaled: vehicle 0%, 10 µM genistein 100%; note: nearly all actives have a fitted effect of over 80% in size
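First, MCF7-BRCA1-FFLuc cells (2000/well) attach for 2 h; next, compounds are pin-added and incubated 48 h at 37 °C; finally, luciferase reagent is added and luminescence read after 15 min.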
a7 integrin act: integrin-mediated muscular dystrophy alleviation activation; 350,000 compounds, 0.064% hits; Potency, µM (doses to about 38.3 µM), inactives show at the highest dose activation, hits mostly activators; alpha7betagal myoblasts, beta-gal FDG fluorescence, 48 h;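 note: 100% = response of the positive control SU9516; nearly all actives have a fitted effect of over 60% in size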
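alpha7betagal+/- myoblasts (passage 13, 250/well) treated 48 h at 37C with compounds at 1:260 dilution of DMSO stock. Lysed, then beta-galactosidase activity read as FDG fluorescence (ex 480/em 540) after 30 min, with pre-read for autofluorescence.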
GLP-1R inv ag: acts as inverse agonist at human GLP-1 receptor | 410,000 compounds, 1.6% hits | AID 624417 | P43220 | Potency, µM (highest dose often 38.3 µM), for inactives: at the top dose activity change, negative = inhibition, hits mostly inhibitors | HEK293 GLP-1R CRE-luciferase, luminescence, 24 h; GLP-1R form is constitutively active; note: % is set by controls: 0 for no effect and ±100 for the full control effect; nearly all actives have a fitted effect of over 55% in size
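Assay principle: reduced luminescence from a cAMP-responsive reporter in HEK293 cells co-expressing a constitutively active GLP-1R. Conditions: 24 hr compound incubation, 37 deg C, 5% CO2.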
GLP1R cytotox: cytotoxic in the GLP-1 receptor inverse agonist counter-screen. HEK293 cAMP-luciferase reporter cells, luminescence, 24 h. Potency, µM (highest dose often 38.3 µM), for inactives: at the top dose activity change, negative = inhibition, hits mostly inhibitors. 410,000 compounds, 0.13% hits. AID 624418;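 note: loss of luciferase light is scored as toxicity; % is set by controls: 0 for no effect and ±100 for the full control effect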
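1536-well qHTS counterscreen of the MLSMR; 200 cells/uL, 12 h pre-incubation, 23 nL cpd, 24 h at 37 deg C 5% CO2, luciferase detection reagent, 12 min RT, luminescence. Inhibition = undesired.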
Active calls of the source: *; ? = inconclusive; nt = not tested or not shown. Calls come from the whole dose curve; as a rule, active = well fitted curve in the direction sought with a large enough effect; inconclusive = small, poorly fitted or top-dose-only effect, or another doubt; inactive = no such curve, though single readings can be large; an effect the other way counts as inactive or inconclusive. Potency is the fitted concentration of half-maximal effect.

SMILES	GLP1R ag	BRCA1 expr act	a7 integrin act	GLP-1R inv ag	GLP1R cytotox
CCOc1ccc(NC(=O)c2ccc(F)cc2F)cc1	-1%	11µM*	-1%	15%	-1%
O=C(CC(c1ccccc1)c1ccccc1)Nc1ccc(Cl)cn1	-7%	-68%	-6%	5µM*	?
Cc1ccc(-c2nnc(-c3ccc4ccccc4c3)o2)cc1	4%	4.5µM*	5%	50%	-3%
CC(C)Cn1c(N)c(C(=O)COC(=O)CC23CC4CC(CC(C4)C2)C3)c(=O)n(C)c1=O	-22%	-53%	-4%	2.8µM*	-18%
COc1cc(NC(=O)CN2C(=O)C(c3ccc(Cl)cc3)=NC23CCCCC3)cc(OC)c1	nt	nt	nt	?	0%
Cc1ccc(C)c(C(=O)COC(=O)c2n[nH]c3ccccc23)c1	13%	74%	6%	10µM*	-2%
CN(CC(=O)Nc1ccc(OC(F)(F)F)cc1)C(=O)Cc1c(Cl)cccc1Cl	9%	-17%	17%	?	0%
CSc1ccc(/C=C/C(=O)c2ccc(NC(=O)C(C)C)cc2)cc1	-12%	11%	-49%	10µM*	?
O=C(Cn1ncc2c3ccccc3n(Cc3ccc(F)cc3)c2c1=O)N1CCN(c2ncccn2)CC1	0%	-64%	-25%	13µM*	-14%
Cc1ccc(Cl)cc1N1CCN(C(=O)CSc2cc(=O)n(C)c3ccccc23)CC1	nt	nt	nt	10µM*	-18%
CCC(C)Sc1cccc(-c2nc3ccc(C)cn3c2NC2CCCCC2)c1 (configuration not stated)	15%	6%	-34%	11µM*	-22%
COc1ccc(C(NC(C)=O)c2ccc3cccnc3c2O)cc1OC (configuration not stated)	nt	-74%	nt	nt	nt
Cc1c(C(=O)NCCSCc2cccc(C(F)(F)F)c2)cnn1-c1ccc(Cl)cc1	15%	-17%	35%	5µM*	-4%
COc1cccc(-c2csc(N3CCN(C(=S)Nc4cccc(Cl)c4)CC3)n2)c1	-7%	-19%	-17%	10µM*	-7%
CC1(C)Cc2ccccc2-c2nc3ccccc3c(=O)n21	11%	4%	-8%	7.9µM*	0%
COc1ccc(C(CNC(=O)c2cccc(S(=O)(=O)Nc3ccc(F)cc3)c2)N2CCCC2)cc1 (configuration not stated)	-11%	-32%	-34%	10µM*	-12%
O=C1CC(c2ccccc2)Cc2[nH]c(=O)c(-c3nc(-c4ccc(Cl)cc4)cs3)cc21 (configuration not stated)	nt	nt	nt	?	5%
O=C(Nc1nnc([C@@H]2C[C@H](O)[C@@H](CO)O2)s1)Nc1ccccc1F	-3%	6.3µM*	nt	?	2%
CCC(=O)N1c2ccccc2CC1C(=O)NCCc1ccc(OC)cc1OC (configuration not stated)	nt	nt	nt	10%	-15%
COc1ccc2[nH]c3c(NCCCOC(C)C)ncnc3c2c1	16%	-1%	8%	4%	-2%
O=C1NCCN/C1=C\C(=O)c1ccc(Br)cc1	6%	?	-39%	1%	-10%
Cc1ccc(C)c(S(=O)(=O)N2CCCC2CNC(=O)C(=O)Nc2ccccc2)c1 (configuration not stated)	-1%	-35%	5%	?	2%
CN(CC(=O)Nc1cccc(F)c1)C(=O)c1ccccc1Cc1ccccc1	-1%	-24%	-3%	13µM*	-24%
COc1ccc(CN2C(=O)C(NC(=O)c3ccccc3OC)(C(F)(F)F)N=C2c2ccccc2)cc1 (configuration not stated)	-1%	-33%	nt	?	1%
Cc1ccc(C(c2cccc(Br)c2)c2c(C)[nH]c3ccccc23)s1 (configuration not stated)	nt	nt	nt	10µM*	0%
SMILES	GLP1R ag	BRCA1 expr act	a7 integrin act	GLP-1R inv ag	GLP1R cytotox
O=C(CSc1nnnn1Cc1ccccc1)c1ccc(F)cc1	-1%	?	4%	-5%	2%
COc1ccccc1N1CCN(C2CCCCC2NS(=O)(=O)c2ccccc2)CC1 (configuration not stated)	-5%	-10%	-5%	10µM*	0%
O=C(NNC(=O)c1ccccc1Cl)c1ccncc1	-24%	13%	4%	11%	64%
Cn1nccc1C(=O)Nc1ccc(Cl)cc1	-1%	?	1%	21%	-8%
CC(C)c1ccc(Nc2cc(C(=O)NCCc3ccccc3)c3ccccc3n2)cc1	-2%	0%	nt	-25%	1%
CCCN(c1ccc(OCC)cc1)c1ncnc2nc[nH]c12	4%	34%	14%	?	-6%
O=C(COc1ccc(/C=N/NC(=O)c2cc3ccccc3o2)cc1Cl)Nc1ccccc1	-1%	-83%	-53%	4.5µM*	?
Cc1nnc(SCC(=O)NC(=O)Nc2ccc3c(c2)OCCO3)n1N	2%	10µM*	14%	12%	4%
CC(CN(C)C)CN1c2ccccc2S(=O)(=O)c2ccccc21 (configuration not stated)	4%	nt	nt	nt	nt
COCCNC(=O)c1ccc(-c2nc(CN3CCc4ccccc43)c(C)o2)cc1	-8%	-15%	nt	-29%	3%
Cc1cc(C(=O)NNc2c(Cl)cccc2Cl)no1	1%	-11%	-11%	2.5µM*	-23%
O=C(CN(Cc1ccco1)C(=O)c1ccc([N+](=O)[O-])cc1)Nc1ccccc1C(F)(F)F	-6%	-9%	3%	-6%	-11%
COc1ccc(Nc2cc(C)c3cc(NC(=O)COc4cccc(C)c4)ccc3n2)cc1	-5%	-32%	nt	10µM*	-12%
CCOc1ccc(C2C(=O)N(C3CCCCCC3)CC(=O)N2CCC2=CCCCC2)cc1OC (configuration not stated)	nt	nt	nt	?	1%
Cc1c(Cl)cccc1-n1ncc(C(=O)NCc2cccs2)c1C1CCN(C(=O)OC(C)(C)C)CC1	nt	nt	nt	?	-5%
O=C(Nc1ccc(Cl)cc1)c1ccc(OCC2CCCO2)cc1 (configuration not stated)	7%	4.5µM*	?	21%	-2%
Cc1ccccc1C1c2[nH]c3ccccc3c2C[C@H]2C(=O)N(C3CC3)CC(=O)N12 (some centres not stated)	10%	-15%	-46%	?	0%
C(=C\c1ccccc1)/C=N/Nc1nc2ccccc2s1	-11%	7.9µM*	-3%	0%	9%
COc1ccc(-c2nc3cccc(C)n3c2Nc2ccc(C)cc2)cc1	nt	-1%	nt	nt	nt
Cc1csc2nc(COC(=O)c3ccccc3NC(=O)c3ccc(C(C)(C)C)cc3)cc(=O)n12	nt	nt	nt	12%	1%
CCC(C)(C)c1ccc(Oc2ccc(N)cc2)cc1	7%	-83%	-13%	2.8µM*	-1%
